Assay results published in PubChem BioAssay AID1984 (Sanford-Burnham Center for Chemical Genomics, 2009).
Hit rate of the full screen: of about 290,000 compounds, about 35 (0.01%) were called active.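 How the source made its calls: active means EGFP signal decrease of at least 30% at 10 µM or well 3 SD below plate mean, unless failing retest; inactive means the rest, including hits failing retest or dose response.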 For the sample, actives were picked, then their nearest neighbours and some compounds at random.

These compounds were tested against p/CIP-EGFP fusion (nuclear receptor coactivator 3, mouse) (UniProt Q05BA5) (assay: compounds lowering mouse p/CIP (NCOA3) protein levels – fluorescence, F442A cells, EGFP fusion, primary screen (AID 1984)). Settings: 16 h, at 10 µM, hits give high values.
Sequence of p/CIP-EGFP fusion (nuclear receptor coactivator 3, mouse) (Q05BA5 1-1403): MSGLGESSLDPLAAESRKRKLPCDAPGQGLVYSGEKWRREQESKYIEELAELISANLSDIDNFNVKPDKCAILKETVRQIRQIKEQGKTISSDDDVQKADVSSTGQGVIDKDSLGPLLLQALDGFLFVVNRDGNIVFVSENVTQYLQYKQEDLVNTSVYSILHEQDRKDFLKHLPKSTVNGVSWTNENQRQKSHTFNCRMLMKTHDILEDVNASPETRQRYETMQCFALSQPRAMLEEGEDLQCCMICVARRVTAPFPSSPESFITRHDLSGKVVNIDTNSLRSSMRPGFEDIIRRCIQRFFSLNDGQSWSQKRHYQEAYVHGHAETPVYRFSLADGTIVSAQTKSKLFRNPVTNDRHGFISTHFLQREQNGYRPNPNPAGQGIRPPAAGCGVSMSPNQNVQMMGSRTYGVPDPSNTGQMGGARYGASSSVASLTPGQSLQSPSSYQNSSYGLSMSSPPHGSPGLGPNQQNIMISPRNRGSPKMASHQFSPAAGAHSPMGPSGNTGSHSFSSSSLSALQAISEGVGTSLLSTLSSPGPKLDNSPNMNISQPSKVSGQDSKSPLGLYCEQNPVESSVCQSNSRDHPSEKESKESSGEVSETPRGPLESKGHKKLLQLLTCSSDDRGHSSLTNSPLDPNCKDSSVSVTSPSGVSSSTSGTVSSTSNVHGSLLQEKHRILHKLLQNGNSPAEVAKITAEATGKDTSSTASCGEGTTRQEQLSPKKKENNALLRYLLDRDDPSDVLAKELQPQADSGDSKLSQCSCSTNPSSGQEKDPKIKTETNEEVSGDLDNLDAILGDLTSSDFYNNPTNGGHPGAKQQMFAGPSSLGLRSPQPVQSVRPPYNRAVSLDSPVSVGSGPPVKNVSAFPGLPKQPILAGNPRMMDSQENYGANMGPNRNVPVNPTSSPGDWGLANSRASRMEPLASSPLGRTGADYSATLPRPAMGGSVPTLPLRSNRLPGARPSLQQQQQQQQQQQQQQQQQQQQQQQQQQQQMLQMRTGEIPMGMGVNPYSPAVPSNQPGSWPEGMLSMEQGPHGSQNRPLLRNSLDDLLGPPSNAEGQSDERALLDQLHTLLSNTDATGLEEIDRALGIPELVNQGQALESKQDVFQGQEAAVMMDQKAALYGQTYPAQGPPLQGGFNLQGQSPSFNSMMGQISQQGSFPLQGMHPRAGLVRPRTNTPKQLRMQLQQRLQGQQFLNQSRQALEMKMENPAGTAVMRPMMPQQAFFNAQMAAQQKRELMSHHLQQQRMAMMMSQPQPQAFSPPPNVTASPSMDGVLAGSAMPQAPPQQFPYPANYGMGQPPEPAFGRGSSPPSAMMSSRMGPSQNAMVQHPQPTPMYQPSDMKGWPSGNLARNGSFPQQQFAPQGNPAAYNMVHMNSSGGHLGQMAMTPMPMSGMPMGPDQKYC

Decrease of EGFP signal, inactive:
OC(CNC1CCCC1)COc1ccc(F)cc1 (stereo not drawn) 26.4%
O=C(OCC(=O)N1CCN(C(=O)c2ccco2)CC1)c1cccc(O)c1 2.2%
Cc1nn(C)c(Cl)c1CN1CCC(Oc2ccc(C(=O)N3CCCC3)cc2)CC1 -12%
COCc1ccc(CN2CCC(Oc3ccc(C(=O)NCc4ccccn4)cc3)CC2)o1 -10.7%
CCc1cccc(NC(=S)N(CCN(C)C)C2CCN(C(C)C)CC2)c1 2.9%
COCCNC(=O)CSc1nc2sccc2c(=O)n1-c1ccccc1 -15.6%
COc1ccc(C(=O)NC(C)CCc2ccccc2)c(OC)c1 (stereo not drawn) -12.7%
CCOc1ccc2c(c1)c(=O)c(S(=O)(=O)c1ccc(C)cc1)cn2CC -6%
CCN1N=C(c2ccccc2)CCC1=O 5.6%
Cc1nc2nc(SCC(=O)Nc3cccc(F)c3)[nH]c2cc1Br -0.1%
NC(=O)c1ccc(Nc2ccc3c(c2)CCC3)c([N+](=O)[O-])c1 -5%
CC(C(=O)N1CCN(c2ccccc2F)CC1)c1ccc([N+](=O)[O-])cc1 (stereo not drawn) 1.2%
Cc1cccc(-c2nc3ccc(C(=O)NCCN4CCN(C)CC4)cc3nc2-c2cccc(C)c2)c1 -5%
COc1ccc(NC2CCCN(C(=O)c3ccncc3)C2)cc1 (stereo not drawn) -13.8%
Cc1cc(C)c2nc(N3CCC(C(=O)NCCN4CCOCC4)CC3)sc2c1 -53.2%
CC(=O)c1cccc(NC(=O)C2CCN(C(=O)c3ccccc3Cl)CC2)c1 4.2%
Cc1nn(-c2ccccc2)c(Cl)c1/C=N/NC(=O)c1nn(C)cc1[N+](=O)[O-] -5.8%
COCCCNc1nc2c(-c3cccc(C)c3)nnn2c2ccc(Cl)cc12 -12%
CN(Cc1ccccc1Cl)C(=O)C1CCC(=O)N(CCc2cccc(F)c2)C1 (stereo not drawn) -8.9%
Cc1ccc(C(=O)NC2CCN(C(=O)Nc3ccccc3Cl)CC2)cc1 5.4%
Cc1ccccc1N(C(=O)CNC(=O)c1cccs1)C(C(=O)NC1CCCC1)c1ccncc1 (stereo not drawn) 12.1%
COc1ccc(NS(=O)(=O)c2ccc(N3CCN(CCO)CC3)c([N+](=O)[O-])c2)cc1 -28.7%
CC(Oc1cc2oc(=O)c3c(c2cc1Cl)CCCC3)C(=O)NCc1ccncc1 (stereo not drawn) -2.1%
CCSc1nc(O)c(C(c2cccc(OC)c2)c2c(O)nc(SCC)[nH]c2=O)c(=O)[nH]1 -4%
O=C(C[n+]1cc(Br)cc2ccccc21)c1ccc(F)cc1 -1.9%
CC(Sc1nnnn1C)C(=O)NC(=O)NC1CCCCC1 (stereo not drawn) 12.9%
C=C(C)C(=O)O[C@H]1C/C(C)=C\C(=O)/C=C(\C)[C@H](O)[C@@H]2OC(=O)C(=C)[C@@H]21 -31.6%
O=C(CCCCCn1c(=S)[nH]c2ccsc2c1=O)NC1CCCCC1 1.2%
